Screens (PubChem BioAssay)
Sa growth inh: blocks Staphylococcus aureus growth | S. aureus RN4220 growth, OD600, 20 h, 42 °C; hits give low values | AID 720641 | relative growth, % (concentration not given with the values) | actives 0.53% (n = 170,000);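 active means relative growth at most 50% at the other temperature and 20+ points below 30 °C, or under 10% at both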
S aureus helic: S. aureus DNA helicase inhibition; actives 0.05% (n = 120,000); inhibition, % (test concentration not listed); purified S. aureus helicase, fluorescence unwinding assay; in the data active means inhibition above about 25%, passing the limit was not always enough;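 further: 0% = mean of negative control wells and 100% = mean of positive control wells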
* = called active by the depositor; x = no result shown. Only a selection was taken, and hits are over-represented in it overall.

SMILES	Sa growth inh	S aureus helic
Cc1c(F)cccc1NS(=O)(=O)c1cc2c3c(c1)c(C)cc(=O)n3CCC2	141	-3
CO[C@H]1/C=C/O[C@@]2(C)Oc3c(C)c(O)c4c(O)c(c5c(nc6cc(C)ccn65)c4c3C2=O)NC(=O)/C(C)=C\C=C\[C@H](C)[C@H](O)[C@@H](C)C(O)[C@@H](C)[C@H](OC(C)=O)[C@@H]1C (stereo partly specified)	-0.8*	x
Cc1oc2c(c1C(=O)N1CCc3ccccc3C1)C(=O)c1ccccc1C2=O	6.5*	6
CN(C)C(=O)CN(C#N)c1nc(Cl)nc(N(C)C)n1	102	-4
CC1=CC(C)=NC2Nc3c(C)cc(C)cc3C(=N)C12 (stereo unspecified)	85	66*
N/C(Cn1ccccc1=O)=N\O	82	-14
Cc1cc(C(=O)/C(C#N)=N/Nc2cccc(Cl)c2)n(C(C)(C)C)n1	5.4*	21
CC(=O)N1C(=O)/C(=C2\SC(=S)N(C(C)C(=O)O)C2=O)c2ccccc21 (stereo unspecified)	77	-5
CC(=O)Nc1cc(OC(C)=O)c2nonc2c1OC(C)=O	0.9*	3
Cc1ccc(N(Cc2ccc(C(=O)N3CCOCC3)cc2)S(C)(=O)=O)cc1C	112	15
S=C(Nc1ccc(Cl)cc1Cl)NC(Cn1ccnc1)c1ccccc1 (stereo unspecified)	73	x
COc1ccc(CCN2COc3c(cc(Cl)c4cccnc34)C2)cc1OC	x	14
CC(C)CNC(=O)c1ccccc1S(=O)(=O)N1CCCCC1	49*	12
CC(C)C(=O)Nc1cccc2nsnc12	1.2*	-2
COc1ccc(Cn2c3ccccc3c3nc4ccccc4nc32)cc1	91	-8
N#C/C(=C\c1ccco1)S(=O)(=O)c1ccc(Cl)cc1	88	4
COc1cc(C(=O)N=c2c(C#N)cc3c(=O)n4cccc(C)c4nc3n2C(C)C)cc(OC)c1OC	81	-18
CCOCCCNc1n[nH]c(=S)s1	57	7
CC(C)OC(=O)C(N)c1ccccc1 (stereo unspecified)	95	18
CCN1C(=O)/C(=C\C=C\c2ccccc2Cl)SC1=S	93	10
c1ccc(Nc2nc3ccccc3[nH]2)nc1	0.9*	6
Cc1ccc(OCC(=O)N2c3ccccc3CC2C)cc1 (stereo unspecified)	112	-12
COc1ccc(CCNC(=O)CN2N=C(c3ccc(C)cc3)CCC2=O)cc1OC	100	24
CC[n+]1ccsc1N	96	15
COc1ccc(C(=O)NCCCc2nc3ccccc3n2C)cc1OC	x	-7
SMILES	Sa growth inh	S aureus helic
Cc1ccc(/C=C2\CCCC(CN(C)C)C2=O)cc1 (stereo unspecified)	-0.2*	x
O=C(NCCSc1nnnn1-c1ccccc1)C(c1ccccc1)c1ccccc1	104	-4
CC(=O)NC(c1ccc(Cl)cc1)n1ccnc1 (stereo unspecified)	100	x
N#CC(C#N)=NNc1ccc(F)cc1C(F)(F)F	-0.7*	-9
Cc1ccc(S(=O)(=O)C(=O)Nc2cccc3nsnc23)cc1	124	-4
CN(C(=O)CN1CCOCC1)C1(c2ccccc2Cl)CCCCC1=O (stereo unspecified)	106	-7
Cc1[nH]nc(-c2ccc(O)cc2O)c1Oc1ccc(C(C)C)cc1	29*	-15
Cc1ccc(OCCCn2ccnc2)cc1	102	10
c1ccc(-n2nnnc2OCCOc2nnnn2-c2ccccc2)cc1	97	16
O=c1oc2ccccc2c(O)c1Cc1cc(Cl)c2cccnc2c1O	128	-15
CO[C@H](C(=O)[C@@H](O)[C@@H](C)O)[C@@H]1Cc2cc3cc(O[C@H]4C[C@@H](O[C@H]5C[C@@H](O)[C@H](O)[C@@H](C)O5)[C@@H](O)[C@@H](C)O4)c(C)c(O)c3c(O)c2C(=O)[C@H]1O[C@H]1C[C@@H](O[C@H]2C[C@@H](O[C@H]3C[C@](C)(O)[C@H](O)[C@@H](C)O3)[C@H](O)[C@@H](C)O2)[C@H](O)[C@@H](C)O1	-0.2*	x
CCOc1c(Br)cc(C(=O)N2CCC(C(N)=O)CC2)cc1OC	106	25
COCCNC(=O)c1c[nH]n2c(=O)c(Cc3ccc(Cl)cc3)c(C)nc12	79	14
O=S(=O)(Cc1ccccc1)c1nnnn1-c1ccccc1	-0.2*	5
CCOC(=O)c1cc2ncc(C(F)(F)F)cc2s1	93	x
O=C(Nc1nnc(-c2cccs2)o1)c1ccccc1	x	-19
C[C@H]1[C@H](NC(=O)/C(=N\OC(C)(C)C(=O)O)c2csc(N)n2)C(=O)N1S(=O)(=O)O	90	x
O=C(Nc1ccc(Oc2ccccc2)cc1)c1ccccn1	87	6
Cc1ccc(/C(C#N)=C\c2ccco2)cc1	42*	-1
CCCNC(=O)c1nnc(Cc2ccccc2OC)o1	80	17
CC(=O)N1C(c2ccccc2)SC(C)(C)C1C(=O)O (stereo unspecified)	91	x
CCOc1cc(/C=C2/SC(=N)N(c3nccs3)C2=O)ccc1OCCN1CCOCC1	8.0*	9
O=S(=O)(c1ccccc1)c1nc(-c2ccc(F)cc2)oc1NCc1ccccc1	121	x
Cc1nnc(Sc2cc(C(=O)NCCN3CCOCC3)c3ccccc3n2)s1	104	9
O=S(=O)(c1ccc(NC2CCN(Cc3ccccc3)CC2)nc1)N1CCCCC1	94	38*
SMILES	Sa growth inh	S aureus helic
CCC[C@@H]1C[C@@H](C(=O)N[C@@H](C2O[C@H](SC)[C@H](O)[C@@H](O)[C@H]2O)[C@H](C)Cl)N(C)C1 (stereo partly specified)	-1.1*	x
CO/N=C/c1c(N(C(C)C)C(C)C)nc2ccc(C)cn2c1=O	107	17
c1csc(Cc2nnc(SCc3cn4ccsc4n3)n2C2CCCCC2)c1	107	-5
CCN(Cc1ccccc1)C(=O)Nc1c[nH]c2ccccc12	3.6*	-13
Cc1cc(C(=O)NCc2ccco2)c(C)o1	99	x
CC(N)c1ccc(-c2ccccc2)cc1 (stereo unspecified)	96	-11
CCCCCCCCCCCCC[N+](C)(C)Cc1ccccc1	-0.8*	x
CCCn1cnc2cc(NCc3ccc(Br)cc3)ccc21	0.3*	5
CCOC(=O)CSc1nc2c(sc3ccccc32)c(=O)n1CCCC(=O)NC1CCCC1	104	7
CC(C)C(=O)N=C1c2ccccc2CN1c1ccc(C#N)cc1	72	14
Cc1ccc2c(c1)N(CCO)/C(=C/c1sc3ccccc3[n+]1C)S2	-1.4*	19
NC(=O)c1cc2cc(Br)cc(Br)c2oc1=O	x	-20
C/C=C(/C)C(=O)OC1CC(O)(C(C)C)C2C(OC(=O)c3ccc(O)cc3)CC(C)=CCC12C (stereo unspecified)	6.0*	-1
CCCCOc1ccc(NC(=O)CS(=O)CC(=O)Nc2ccc(OC)cc2)cc1 (stereo unspecified)	90	7
COc1ccc(/C=N/N2CCN(C)CC2)cc1	106	3
CC1(C)S[C@@H]2[C@H](NC(=O)[C@@H](N)c3ccc(O)cc3)C(=O)N2[C@H]1C(=O)O	-0.4*	x
CC1COc2c(F)c(F)cc3c(=O)c(C(=O)O)cn1c23 (stereo unspecified)	x	18
O=C(O)/C=C/C(=O)Nc1ccc(C2CCCCC2)cc1	146	x
NC(=S)N1CCCC1	94	70
Cc1cc2ccccc2n1CCNC(=O)c1ccc(S(=O)(=O)N(C)C)cc1	x	-20
Cc1ccc(CCNC(=O)C(C)N2C(=O)CC(C)(C)Sc3ccccc32)cc1 (stereo unspecified)	128	8
